From PubChem BioAssay AID1030 (National Center for Advancing Translational Sciences (NCATS), 2008) come the findings set out here.

Molecules are shown by their SMILES. Among all 220,000 compounds or so, about 16,000 (7.3%) were called active. Where a call stands in place of a potency, no number is given. Inconclusive results (about 25%) are left out. Calls follow the shape of the dose curve; as a rule, active = well fitted inhibition curve with a large enough effect (not every such curve was filed as active); inconclusive = small, poorly fitted or top-dose-only effect, or another doubt; inactive = no such curve, though single readings can be large or run the other way. The sample as a whole holds a higher share of actives than the screen did.
Potency is read from the fitted curve at half-maximal effect.

The target of the test is Aldehyde dehydrogenase 1A1 (Homo sapiens) (UniProt P00352). Description: qHTS Assay for Inhibitors of Aldehyde Dehydrogenase 1 (ALDH1A1). The note with it: Purified ALDH1A1, NADH fluorescence, propionaldehyde substrate; series mostly up to 75.3 µM.
Aldehyde dehydrogenase 1A1 (Homo sapiens), sequence (P00352 whole entry, looked up): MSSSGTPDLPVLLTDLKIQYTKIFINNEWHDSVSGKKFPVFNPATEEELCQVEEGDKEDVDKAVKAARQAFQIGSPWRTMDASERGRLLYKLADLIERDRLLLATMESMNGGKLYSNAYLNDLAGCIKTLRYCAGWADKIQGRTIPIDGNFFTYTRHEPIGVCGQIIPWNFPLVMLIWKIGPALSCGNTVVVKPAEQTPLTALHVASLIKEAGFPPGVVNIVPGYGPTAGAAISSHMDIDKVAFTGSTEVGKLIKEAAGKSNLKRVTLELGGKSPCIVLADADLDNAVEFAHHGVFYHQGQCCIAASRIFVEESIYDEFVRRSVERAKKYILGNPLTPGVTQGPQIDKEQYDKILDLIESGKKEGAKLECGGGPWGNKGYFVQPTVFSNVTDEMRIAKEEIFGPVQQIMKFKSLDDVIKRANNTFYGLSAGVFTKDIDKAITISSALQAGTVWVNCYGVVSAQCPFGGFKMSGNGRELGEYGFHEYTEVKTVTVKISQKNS
Take `CSc1cccc(NC(=S)N(Cc2ccccc2)Cc2ccccn2)c1`: the Potency result is “inactive”.

`COC(=O)C1=C(C)NC(=O)NC1/C=C/c1ccccc1` (configuration not stated): the Potency result was “inactive”.

As for `O=C(Nc1ccccc1C(=O)N1CCOCC1)c1ccc(CSc2ccccc2)cc1`, the Potency result is “inactive”.

As to `O=C(/C=N/O)Nc1ccccc1`, the Potency result was “inactive”.

Take `Cc1ccc2c(c1)C(c1ccccc1)N(C(=O)c1ccc(S(=O)(=O)N3CCOCC3)cc1)CC(=O)N2` (configuration not stated): the Potency is 7.94 µM (active).

As for `O=C(CN1CCCCCC1)NCCN1C(=O)S/C(=C\c2ccccc2Cl)C1=O`, the Potency entry was “inactive”.

Consider `COc1ccc(C(=O)COC(=O)c2nn(C)c(=O)c3ccccc23)c(OC)c1`, for which the Potency entry is “inactive”.

`CC1CCC(NC(=O)C2c3ccccc3C(=O)N2Cc2ccc3c(c2)OCO3)CC1` (configuration not stated): the Potency result was “inactive”.

Turning to `CCn1cnc2scc(-c3ccc(C)c(C)c3)c2c1=O`, the Potency entry is “inactive”.

Consider `CCOC(=O)c1ccc(N2C(=O)CC(N(C)Cc3ccccc3)C2=O)cc1` (configuration not stated), for which the Potency is 11.2 µM (active).

With `Cc1ccc(Cl)c(NC(=O)CN2CCN(C=O)CC2)c1`, the Potency result was “inactive”.

Regarding `c1ccc2c(c1)OCCOCCOCCO2`, the Potency entry was “inactive”.

With `CC(C)c1csc(CN2CCC(CO)(Cc3ccccc3)CC2)n1`, the Potency entry was “inactive”.

On to `COc1ccc(F)cc1C(=O)C1CCCN(C(=O)CCc2ccccn2)C1` (configuration not stated), for which the Potency entry was “inactive”.

Take `CC(NC(=O)COC(=O)c1cc(=O)[nH]c2ccccc12)c1ccccc1` (configuration not stated): the Potency result is “inactive”.

In the case of `Cc1nnnn1/C(=C\c1ccccc1)C(=O)OCC(=O)N1CC2(C)CC1CC(C)(C)C2` (configuration not stated), the Potency is 4.47 µM (active).

As to `CC(=O)NC(Cc1c[nH]c2ccccc12)C(=O)O` (configuration not stated), the Potency result was “inactive”.

Regarding `COCCn1c(C)cc(C(=O)CSc2ncnc3sc4c(c23)CCC4)c1C`, the Potency entry is “inactive”.

For the molecule `COC(=O)c1cc(Cl)c(NC(=O)c2ccco2)cc1OC`, the Potency entry was “inactive”.

With `CCOC(=O)C1Sc2[nH]c(=O)sc2C(c2ccc(Cl)cc2)C1C(=O)OCC` (configuration not stated), the Potency was 11.2 µM (active).

Turning to `O=S(=O)(c1cccs1)N1CCN(Cc2ccccc2)CC1`, the Potency entry is “inactive”.

`C/C(N)=C(/C#N)C(=O)COC(=O)c1cc(-c2ccccc2)nc2ccc(Br)cc12`: the Potency entry was “inactive”.

On to `COc1ccccc1C(c1nnnn1C(C)(C)C)N1CCN(Cc2ccccc2)CC1` (configuration not stated), for which the Potency is 20 µM (active).

On to `CCOc1c(OC)cc(C2C(C#N)=C(N)Oc3n[nH]c(-c4ccncc4)c32)cc1OC` (configuration not stated), for which the Potency entry is “inactive”.

On to `O=C(Nc1cccc2ncccc12)c1ccc(-c2ccc(Cl)cc2Cl)o1`, for which the Potency entry was “inactive”.

Take `NC(=S)N/N=C/c1ccc([N+](=O)[O-])cc1`: the Potency entry was “inactive”.

Consider `O=C(Cc1ccc(F)cc1)N/N=C/c1ccc2c(c1)OCO2`, for which the Potency result is “inactive”.

Regarding `CCCn1nnc2sc3c(c2c1=O)CCC(C)C3` (configuration not stated), the Potency is 6.31 µM (active).

For the molecule `COc1ccc(N2CCN(C(C)=C3C(=O)c4ccccc4C3=O)CC2)cc1`, the Potency result is “inactive”.

On to `Cc1cccc(OCCC(=O)Nc2cc(S(=O)(=O)N3CCCCC3)ccc2N2CCOCC2)c1`, for which the Potency result was “inactive”.

For `O=C(Nc1ccc(N2CCOCC2)cc1)c1ccc(-c2ccccc2[N+](=O)[O-])o1`, the Potency result was “inactive”.

In the case of `O=C(Cc1ccc(Br)cc1)N1CCN(c2ccccn2)CC1`, the Potency result was “inactive”.

For the molecule `O=C(NC1CCN(Cc2ccccc2)CC1)c1cc(Br)c(Br)[nH]1`, the Potency result is “inactive”.

For the molecule `COc1ccc(OC)c(/C=N/NC(=O)CSc2nnc(C)n2-c2ccccc2)c1`, the Potency result was “inactive”.

Take `Cc1nc([N+](=O)[O-])c(NCCCO)n1Cc1ccccc1`: the Potency entry was “inactive”.

Consider `CCCc1nc2sc3c(c2c(=O)n1NC(=O)CCCl)CCCC3`, for which the Potency was 14.1 µM (active).

`COC(=O)C(NC(=O)c1ccc(OC)cc1)(Nc1ncc(S(=O)(=O)c2ccc([N+](=O)[O-])cc2)s1)C(F)(F)F` (configuration not stated): the Potency result is “inactive”.

For the molecule `CNc1nc(Nc2ccc(C)c(Cl)c2)nc(N)c1[N+](=O)[O-]`, the Potency result is “inactive”.

In the case of `O=C(CCCn1c(=O)c2sccc2n(CC(=O)NCC2CCCO2)c1=O)NCc1ccco1` (configuration not stated), the Potency result was “inactive”.

For `C=CCn1c2ccccc2c2nnc(SC(CC)C(=O)Nc3nc(C)c(C(=O)OCC)s3)nc21` (configuration not stated), the Potency entry was “inactive”.

For the molecule `Cc1ccc(NC(=O)O[C@@H]2C(=O)c3cc(Br)ccc3O[C@H]2c2ccc3c(c2)OCO3)cc1Br`, the Potency result was “inactive”.

Turning to `CCOc1ccc(NCCC(=O)c2ccc3c(c2)OCO3)cc1`, the Potency was 0.631 µM (active).

Consider `COc1ccc(-c2[nH]nc3c2C(c2ccncc2)C(C#N)=C(N)O3)cc1` (configuration not stated), for which the Potency entry is “inactive”.

As for `O=C(CC(NS(=O)(=O)c1ccc(Cl)cc1)c1ccco1)NC1CCCC1` (configuration not stated), the Potency result is “inactive”.

Take `COc1cc(/C=N/NC(=S)Nc2cccnc2)cc(OC)c1O`: the Potency result is “inactive”.

In the case of `O=C(CCNS(=O)(=O)c1ccc(Br)s1)NCc1ccccc1Cl`, the Potency entry was “inactive”.

Take `CN(C)/C=C(/C(=O)c1ccccc1Cl)S(C)(=O)=O`: the Potency result was “inactive”.

`COc1ccc(CNC(=O)C2CCN(S(C)(=O)=O)CC2)cc1`: the Potency entry was “inactive”.

Consider `Cc1cccc(CCNS(=O)(=O)c2ccc(S(=O)(=O)NC3CCCC3)cc2)c1`, for which the Potency entry was “inactive”.

Regarding `OCCNCCOc1ccc(Cl)c(Cl)c1`, the Potency result was “inactive”.

With `COC(=O)c1c(NC(=O)c2cccs2)sc2c1CCCC2`, the Potency result was “inactive”.

For the molecule `Cc1c(Br)c([N+](=O)[O-])nn1CC(=O)N1CCN(Cc2ccccc2)CC1`, the Potency result was “inactive”.

Take `Cn1sc(=O)c2cc(S(=O)(=O)NC3CC3)ccc21`: the Potency was 0.501 µM (active).

As for `Cc1cc(C)c2nc(SCC(=O)N(C)C3CCS(=O)(=O)C3)cc(C)c2c1` (configuration not stated), the Potency result was “inactive”.

With `Cc1ccc(-n2cc(CN(C)Cc3nccn3C)c(-c3cccc(C)c3)n2)cc1`, the Potency entry was “inactive”.

In the case of `CN(CC(=O)NCCc1ccccn1)S(=O)(=O)c1ccc(Cl)cc1`, the Potency result was “inactive”.

With `COC(=O)C(=Nc1ccccc1)/C(C(=O)C(=O)N(C)c1ccccc1)=C(\O)c1ccc(Cl)cc1`, the Potency is 25.1 µM (active).

`O=c1c(Cl)c(NCc2ccc(F)cc2Cl)cnn1C12CC3CC(CC(C3)C1)C2`: the Potency was 15.8 µM (active).

Turning to `Cc1cc2oc(=O)cc(-c3ccccc3)c2c(C)c1/C=C/c1ccc(F)cc1`, the Potency result was “inactive”.

Regarding `COc1ccc2[nH]cc(CCNc3nc(-c4cccc(NS(C)(=O)=O)c4)nc4ccccc34)c2c1`, the Potency entry is “inactive”.

`O=C(Cn1cnc([N+](=O)[O-])n1)NCCc1ccccc1`: the Potency result was “inactive”.

For `CCOc1ccc(CCNC(=O)C(CC)n2nc(C)n3c(cc4sccc43)c2=O)cc1OCC` (configuration not stated), the Potency was 31.6 µM (active).

In the case of `CCCC(=O)Nc1ccccc1N1CCN(C(=O)c2ccccc2)CC1`, the Potency result was “inactive”.

As for `O=C1CSC(c2ccccc2)N1c1nc(-c2ccc(Cl)cc2Cl)cs1` (configuration not stated), the Potency result was “inactive”.

In the case of `O=C(CN(CC1CCCO1)C(=O)CNS(=O)(=O)c1ccc(F)cc1)NCc1ccco1` (configuration not stated), the Potency entry is “inactive”.

For `N#CC1=C(N)Oc2n[nH]c(CSc3ccccc3)c2C12C(=O)Nc1ccccc12` (configuration not stated), the Potency was 10 µM (active).

As for `C/C(=C\C(=O)c1ccc(Br)cc1)N1CCCCC1`, the Potency was 25.1 µM (active).
